Screening results: PubChem BioAssay, National Center for Advancing Translational Sciences (NCATS)
FMDV antiviral: High Throughput Screening for Foot and Mouth Disease Virus Antivirals; AID 1159524, 2015; hit rate 1.2% among 410,000; Potency, µM (doses to about 57.9 µM), inactives show at the top dose activity change, negative = inhibition, actives largely listed as inhibitors; FMDV antiviral cell-based qHTS; calls by dose curve; tested in HEK293T cells; further: read-out not given here; potency means the concentration at half of the fitted maximal effect; nearly all actives have a fitted effect of over 45% in size
HCV inhibitor: qHTS Assay for Inhibitors of Hepatitis C Virus (HCV). Huh7.5.1 HCVcc-Cre infection, luciferase reporter, 44 h. Potency, µM (top dose mostly 41.8 µM), for inactives: top-dose activity change, negative = inhibition, actives largely listed as inhibitors. hit rate 3.4% among 340,000. AID 651820, 2012; active means well fitted inhibition curve with a large enough effect; inconclusive means small, poorly fitted or top-dose-only effect, or another doubt; inactive means no such curve, though single readings can be large or run the other way; further: potency means the concentration at half of the fitted maximal effect
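Compounds are dispensed onto cells plated 4 h earlier at 1,000 per well, with HCVcc-Cre virus (about 0.5 moi) added next. Following 44 h of culture, luminescent signal is measured for 15 sec after 15 min with substrate at room temperature.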
HCMV inh: qHTS Assay for inhibitors of the human cytomegalovirus (HCMV) | HFF cells, HCMV-luciferase reporter, 72 h; hits give low values | hit rate 4.5% among 410,000 | activity change, negative = inhibition, % at 57.5 µM | AID 1259415, 2018; in the data active means activity change below about -60%; inconclusive means no clear call, values can overlap the other calls; inactive means above about -39%
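Two compound doses tested in HFFs infected with HCMV-luciferase, MOI 1 PFU/cell, 72 h at 37C. Lysate luminescence read with OneGlo; data normalized against buffer-only and 10uM Salinomycin inhibitor controls.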
Marburg entry inh: qHTS for inhibitors of binding or entry into cells for Marburg Virus | hit rate 1.8% among 300,000 | Marburg virus pseudotyped entry inhibition, cell reporter | Potency, µM (top dose mostly 37.8 µM), inactives show at the highest dose activity change, negative = inhibition, hits mostly inhibitors; calls by dose curve; tested in HEK293 cells; further: potency means the concentration at half of the fitted maximal effect
LASV entry inh: qHTS for Inhibitors of binding or entry into cells for Lassa Virus | Lassa virus pseudotype entry inhibition, cell reporter | Potency, µM (doses to about 37.9 µM), for the others: at the top dose activity change, negative = inhibition, usual class: inhibitors | hit rate 1.2% among 300,000; calls by dose curve; tested in HEK293 cells; further: potency means the concentration at half of the fitted maximal effect; nearly all actives have a fitted effect of over 50% in size
Numbers without * were called inactive; ? = inconclusive; / = not tested or not shown; ! = repeats disagree; [ ] = dose if it differs, or a comment. In the library only some 7.9% were active in any assay of this set; here they are far more common. On the % scale 0 is the no-effect control and ±100 the full control effect.

SMILES	FMDV antiviral	HCV inhibitor	HCMV inh	Marburg entry inh	LASV entry inh
O=[As](O)(O)c1ccc(N=Nc2ccc(O)cc2)cc1	32%	-24%	-80*	/	/
COc1cc(Cl)c(C)cc1NC(=O)CN1C(=O)C2CCCCC2C1=O (configuration not stated)	-4%	10%	57	16%	0%
COCCn1c(SCCCC(=O)c2ccc(Br)cc2)nnc1-c1ccncc1	?	7.9µM*	-71*	?	?
COc1cc(/C=C/C(=O)/C=C(O)/C=C/c2ccc(O)c(OC)c2)ccc1O	?	?	-67*	/	/
Cc1nc(SCc2nc3ccc(Br)cc3[nH]2)c2oc3ccccc3c2n1	-17%	/	88	/	/
Cc1ccc(S(=O)(=O)N2CCCCC2)cc1NC(=O)c1c(-c2ccccc2)noc1C	-16%	10%	16	/	/
Cc1onc(-c2c(F)cccc2Cl)c1C(=O)Nc1ccc(S(=O)(=O)N2CCOCC2)cc1	-18%	3%	-69*	?	-26%
Oc1ccc(CCNc2c3ccccc3nc3ccccc23)cc1O	-15%	-28%	-100*	10µM*	?
COC(=O)c1ccc(NC(=O)Nc2ccc(F)c(Cl)c2)cc1	-48%	11µM*	35	4%	0%
Cc1ccc(-c2ccc(CN3C(CC(C)C)C(=O)N(Cc4cn(CCC5OCCO5)nn4)CCS3(=O)=O)cc2)cc1 (configuration not stated)	?	/	-101*	?	/
COc1ccc(-c2sc3ccccc3c2C#CCCO)cc1	-12%	?	93	/	/
CCSC1=N/C(=C\c2ccccc2)C(=O)N1c1ccc(OC)cc1	-21%	10µM*	?	-2%	-11%
c1ccc(-c2n[nH]c3c2CCC3)cc1	0%	13µM*	-16	?	-2%
O=C(Nc1ccc(F)c(Cl)c1)Nc1csc2ccccc12	10%	?	-98*	?	?
Cc1cc(C)cc(NS(=O)(=O)c2cnc(Cl)c(Cl)c2)c1	14%	11µM*	-15	2%	1%
OCCCc1cn(Cc2ccccc2)c2ccccc12	-1%	-1%	20	2%	12%
O=C(Nc1nc(-c2cc(F)ccc2F)cs1)c1ccccn1	45%	?	-37	7%[46.1 µM]	15%
CCOc1ccc(-n2c(C)cc(/C=N\NC(=O)CC(=O)NC3CCCCC3)c2C)cc1	-29%	-11%	-81*	?	?
Cc1ccc(S(=O)(=O)N(CC(O)Cn2c3ccccc3c3ccccc32)c2cccc(C(=O)N(C)C)c2)cc1 (configuration not stated)	-22%	/	-19	-26%[46.1 µM]	-22%[46.1 µM]
Cc1cccc(/C=N/Nc2ccc3ccccc3n2)c1	6.3µM*	?	-31	/	/
c1ccc(CNc2c3ccccc3nc3ccccc23)cc1	-19%	?	-100*	/	/
Cc1ccc(NC(=O)CC2(CC(=O)O)CCCC2)cc1	14%	9%	27	24%	16%
COc1ccc(C#Cc2ccc(C3=CC(=O)CC(C)(C)C3=O)cc2)cc1	-11%	/	-14	/	/
Cc1nc(NC(=O)CSc2nnc(C3CC3)n2C)sc1C	49%	-17%	2	-13%[46.1 µM]	/
CCOC(=O)N1CCC(NCCNC(=O)c2cccs2)CC1	-20%	27%	-16	0%	-23%
SMILES	FMDV antiviral	HCV inhibitor	HCMV inh	Marburg entry inh	LASV entry inh
CCOC(=O)c1ccc(N2CCN(c3cc(Cl)ccc3C)CC2)c(NC(=O)Nc2ccc(OCC)cc2)c1	-15%	/	19	/	-1%[46.1 µM]
COc1ccccc1N(CC(O)Cn1c2ccccc2c2ccccc21)S(=O)(=O)c1ccccc1 (configuration not stated)	-19%	?	-11	?	26µM*
COc1ccc(-c2sc3ccccc3c2C#CC2(O)CCCCC2)cc1	-16%	?	-16	/	/
CC(=O)N/N=C/c1ccccc1OCCOc1cccc(C)c1	49%	-13%	43	/	/
O=C(NCc1cccnc1)c1cc(C2CCCCN2C(=O)c2cccs2)on1 (configuration not stated)	-20%	/	-13	/	/
CC(=O)c1ccccc1NC(=O)c1ccc(N2CCCC2=O)cc1	-8%	13µM*	-9	5%[46.1 µM]	11µM*
CN(C)S(=O)(=O)c1cccc(NC(=O)CSc2nc3ccccc3n2-c2ccccc2)c1	-9%	?	-88*	?	?
CCOC(=O)c1ccc(NC(=S)N2CCC(O)CC2)cc1	52%	8%	-3	?	6%
C=CCN(CC=C)CC(O)CN(c1cc([N+](=O)[O-])ccc1OC)S(=O)(=O)c1ccccc1 (configuration not stated)	39%	12%	-107*	?	1%
CSc1nccc(-c2cc(Cl)c3c(c2)CC(CNC(=O)c2nonc2C)O3)n1 (configuration not stated)	-13%	/	/	/	/
CCOc1nc2cccc(C(=O)OC(C)OC(=O)OC3CCCCC3)c2n1Cc1ccc(-c2ccccc2-c2nn[nH]n2)cc1 (configuration not stated)	-8%	/	-86*	/	/
O=C(c1nc2ccc(Cl)cn2c1CN1CCC[C@H]1CO)N1CCc2ccccc2C1	-3%	/	-22	/	/
Cc1cccc(C)c1NC(=O)C(=O)NCC(c1ccc2c(c1)OCO2)N1CCOCC1 (configuration not stated)	1%	/	-16	/	6%[46.1 µM]
COc1ccccc1C(=O)NC(=S)Nc1ccc(N2CCN(C(=O)c3ccco3)CC2)cc1	?	32µM*	13	/	/
C=CCNC(=O)Nc1ccc(F)c(Cl)c1	20%	-5%	-94*	/	/
COc1ccc(-c2sc3ccccc3c2C#Cc2cncn2C)cc1	-13%	3.5µM*	-28	/	/
COC(=O)c1c(NC(=O)CSc2nccn2C)sc(C)c1C	-5%	?	-3	-11%	22%
CC(=O)c1cccc(Nc2nccc3c2cc(-c2cccc(C(F)(F)F)c2)n3C)c1	/	/	-31	/	/
COc1ccccc1NC1=NCCS1	7%	1%	19	2%	6%
C[C@@H](NCCc1ccc(O)cc1)[C@@H](O)c1ccc(O)cc1	-27%	6%	103	43%	?
COc1ccc(-c2nnc(Nc3nc4c(OC)cccc4s3)o2)c(OC)c1	/	6.3µM*	/	?	?
Cc1ccc2nc(-c3ccc(C#N)cc3)c(Cc3ccccc3)n2c1	10%	/	59	/	/
Cc1ccccc1C(=O)N1CCN(c2ccc(NC(=S)NC(=O)c3ccco3)cc2)CC1	25µM*	6%	-87*	/	/
O=C(Nc1ccccc1C(=O)N1CCCCCC1)c1ccc(F)cc1	0%	11%	-102*	/	/
CCCC(C(=O)Nc1cc(S(=O)(=O)N2CCOCC2)ccc1OC)c1ccccc1 (configuration not stated)	-15%	-28%	-10	/	/
